Only some compounds are listed: those with a hit (about 4% of all), similar ones and a draw of the others.
TWEAK Fn14 block: blocks TWEAK-Fn14 interaction in a reporter cell assay. inhibition, % at 10 µM. TWEAK-stimulated Fn14 reporter cells, luciferase luminescence, 8 h. 360,000 tested, 2% active; in the data active = inhibition above about 50%
KKLEB tox: reduces viability of KKLEB cystic fibrosis airway cells; activity change (cytotoxicity), % at 5 µM; 360,000 tested, 0.36% active; AID 602141; KKLEB CF airway cells viability, ATPlite luminescence, overnight; stronger effect = lower value; cells stimulated with P. aeruginosa culture filtrate;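 active = corrected activity change at or below -50% at 5 µM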
Peg3 prom inh: Peg3 promoter activity inhibition; HeLa PEG-Prom luciferase reporter, luminescence, overnight; inhibition, % at 20 µM; 360,000 tested, 1.7% active;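 active = inhibition of at least 50% at 20 µM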
HIF-2a inh: HIF-2a inhibition; 786-0 RCC cells HIF-2a reporter, luciferase luminescence, overnight; inhibition, % at 18.8 µM; 360,000 tested, 0.72% active; AID 624352;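 active = inhibition of the luminescence signal of 40% or more relative to plate controls, in a single-dose primary screen at 18.75 µM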
CF NFkB inh: cystic fibrosis NF-kB activation inhibition. KKLEB NF-kB-GFP reporter, PAF-induced, GFP fluorescence overnight. inhibition, % at 5 µM. 360,000 tested, 0.86% active;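 active = at least 50% inhibition at 5 µM, scaled per plate between neutral and stimulator controls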;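 also: PAF is a Pseudomonas aeruginosa culture filtrate used as stimulus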
TROY signal inh: TROY signaling inhibition; inhibition, % at 10 µM; AID 1347056; Q293 LMP1-TROYcd NF-kB luciferase reporter, 4 h; 360,000 tested, 0.98% active;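 active = compounds whose plate-normalised and pattern-corrected inhibition of the luciferase reporter signal at the single screening dose is 50% or more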
Numbers stand for hits.

How did CN(C)/C=C1\C(=O)N(c2ccc(Oc3ccccc3)cc2)CS1=O (stereo not given) do in these assays?
TWEAK Fn14 block: inactive; KKLEB tox: inactive; Peg3 prom inh: inactive; HIF-2a inh: inactive; CF NFkB inh: inactive; TROY signal inh: inactive

Results for COc1ccc(N2CC(C(=O)NCCC3=CCCCC3)CC2=O)cc1 (stereo not given) ?
TWEAK Fn14 block: inactive; KKLEB tox: inactive; Peg3 prom inh: inactive; HIF-2a inh: inactive; CF NFkB inh: inactive; TROY signal inh: inactive

What do the screens show for `O=C(O/N=C1\CCCc2ccccc21)c1cccs1`?
TWEAK Fn14 block: inactive; KKLEB tox: inactive; Peg3 prom inh: inactive; HIF-2a inh: inactive; CF NFkB inh: inactive; TROY signal inh: 80

Results for COC(=O)[C@@]12C[C@@H](CC(=O)NCc3cccc(C(F)(F)F)c3)C(=O)N(Cc3ccccc3)C1=CCC(C)(C)C2 ?
HIF-2a inh: inactive

Results for O=C1C(=O)c2c(ccc3ccccc23)-c2ccccc21 ?
TWEAK Fn14 block: 101; KKLEB tox: -84; Peg3 prom inh: 102; HIF-2a inh: inactive; CF NFkB inh: 74; TROY signal inh: inactive

What do the screens show for `CCc1ccccc1NC(=O)C(C#N)Cc1cccnc1` (stereo not given)?
TWEAK Fn14 block: inactive; KKLEB tox: inactive; Peg3 prom inh: inactive; HIF-2a inh: inactive; CF NFkB inh: inactive; TROY signal inh: inactive

What do the screens show for `COc1cc(/C=N/NC(=O)c2ccc(COc3cc(C)ccc3C(C)C)cc2)cc(OC)c1O`?
TWEAK Fn14 block: inactive; KKLEB tox: inactive; Peg3 prom inh: inactive; HIF-2a inh: 69.0; CF NFkB inh: inactive; TROY signal inh: inactive

How did CCc1ccc2oc(-c3cc(N)ccc3Cl)nc2c1 do in these assays?
TWEAK Fn14 block: 83.3; KKLEB tox: inactive; Peg3 prom inh: inactive; HIF-2a inh: inactive; CF NFkB inh: inactive; TROY signal inh: 57.3

Results for COc1cccc(C(C)(O)c2nc(-c3cccc(C#N)c3)cs2)c1 (stereo not given) ?
TWEAK Fn14 block: 51.7; KKLEB tox: inactive; Peg3 prom inh: inactive; HIF-2a inh: inactive; CF NFkB inh: inactive; TROY signal inh: inactive

Results for OC(COC1CCCCC1)CN1CCN(c2ccccc2)CC1 (stereo not given) ?
TWEAK Fn14 block: inactive; KKLEB tox: inactive; Peg3 prom inh: inactive; HIF-2a inh: inactive; CF NFkB inh: inactive; TROY signal inh: inactive

How did O=C(C(=O)c1cc(Br)ccc1O)c1cc(Br)ccc1O do in these assays?
TWEAK Fn14 block: inactive; KKLEB tox: inactive; Peg3 prom inh: inactive; HIF-2a inh: inactive; CF NFkB inh: 60; TROY signal inh: 66

How did S=C(NCc1ccccc1)C(=S)NCc1ccccc1 do in these assays?
TWEAK Fn14 block: inactive; KKLEB tox: inactive; Peg3 prom inh: inactive; HIF-2a inh: inactive; CF NFkB inh: inactive; TROY signal inh: inactive

How did O=C(c1cc(-c2ccc(Cl)cc2Cl)on1)N1CCOCC1 do in these assays?
TWEAK Fn14 block: 71; KKLEB tox: inactive; Peg3 prom inh: inactive; HIF-2a inh: inactive; CF NFkB inh: inactive; TROY signal inh: inactive

What do the screens show for `CC(C)(C)C(=O)NC(NC(=S)Nc1sc2c(c1C#N)CCCC2)C(Cl)(Cl)Cl` (stereo not given)?
TWEAK Fn14 block: inactive; KKLEB tox: inactive; Peg3 prom inh: inactive; HIF-2a inh: inactive; CF NFkB inh: inactive; TROY signal inh: 58.9

How did Cc1n(CC(O)COC2CCCCC2)c2ccccc2[n+]1C (stereo not given) do in these assays?
TWEAK Fn14 block: 76; KKLEB tox: inactive; Peg3 prom inh: inactive; HIF-2a inh: inactive; CF NFkB inh: inactive

Results for O=[N+]([O-])c1ccc2c(c1)/C(=N\O)c1ccccc1-2 ?
TWEAK Fn14 block: inactive; KKLEB tox: inactive; Peg3 prom inh: inactive; HIF-2a inh: inactive; CF NFkB inh: inactive; TROY signal inh: inactive

Results for O=C(CNC(=O)c1ccc(Br)o1)NCCc1ccc(F)cc1 ?
TWEAK Fn14 block: inactive; KKLEB tox: inactive; Peg3 prom inh: inactive; HIF-2a inh: inactive; CF NFkB inh: inactive; TROY signal inh: inactive

How did COc1ccc(C(=O)c2coc3ccc(OC(C)=O)cc23)cc1 do in these assays?
TWEAK Fn14 block: 56.8; KKLEB tox: inactive; Peg3 prom inh: inactive; HIF-2a inh: inactive; CF NFkB inh: inactive; TROY signal inh: inactive

How did CCN(CC)c1ccc(/C=c2\sc3nc4ccccc4n3c2=O)c(O)c1 do in these assays?
TWEAK Fn14 block: 67; KKLEB tox: inactive; Peg3 prom inh: inactive; HIF-2a inh: inactive; CF NFkB inh: inactive; TROY signal inh: 54

What do the screens show for `COc1cc(C(=O)Nc2ccc3c(c2)Cc2ccccc2-3)cc(OC)c1OC`?
TWEAK Fn14 block: inactive; KKLEB tox: inactive; Peg3 prom inh: inactive; HIF-2a inh: inactive; CF NFkB inh: inactive; TROY signal inh: inactive

Results for O=C(/C=C/c1ccc([N+](=O)[O-])cc1)Nc1cccc(C(=O)Nc2ccccc2C(=O)O)c1 ?
TWEAK Fn14 block: 71; KKLEB tox: inactive; Peg3 prom inh: inactive; HIF-2a inh: inactive; CF NFkB inh: inactive; TROY signal inh: inactive

What do the screens show for `Fc1ccc(/C=N/NC(=S)Nc2ccc(Cl)cc2Cl)cc1`?
TWEAK Fn14 block: inactive; KKLEB tox: inactive; Peg3 prom inh: inactive; HIF-2a inh: inactive; CF NFkB inh: inactive; TROY signal inh: inactive

What do the screens show for `Cc1cc(N2CCN(C(=O)c3ccoc3)CC2)n2nc(-c3ccccc3)cc2n1`?
TWEAK Fn14 block: inactive; KKLEB tox: inactive; Peg3 prom inh: inactive; HIF-2a inh: inactive; CF NFkB inh: inactive; TROY signal inh: inactive

What do the screens show for `CCC(=O)N1CCN(c2ccc(NC(=O)c3cc4ccccc4o3)cc2Cl)CC1`?
TWEAK Fn14 block: 93; KKLEB tox: inactive; Peg3 prom inh: 108; HIF-2a inh: inactive; CF NFkB inh: inactive; TROY signal inh: 66

How did Cc1cccc(NC(=O)CNC(=O)CSc2ncccn2)c1C do in these assays?
TWEAK Fn14 block: inactive; KKLEB tox: inactive; Peg3 prom inh: inactive; HIF-2a inh: inactive; CF NFkB inh: inactive; TROY signal inh: inactive

How did N#Cc1ccc(NC(=O)Nc2ccc(Cl)cc2)cc1 do in these assays?
TWEAK Fn14 block: 63; KKLEB tox: inactive; Peg3 prom inh: inactive; HIF-2a inh: inactive; CF NFkB inh: inactive; TROY signal inh: inactive

Results for Oc1cc(Nc2ccccc2)cc2cccnc12 ?
TWEAK Fn14 block: inactive; KKLEB tox: inactive; Peg3 prom inh: inactive; HIF-2a inh: inactive; CF NFkB inh: 78; TROY signal inh: inactive

How did O=C(CCCCC(=O)Nc1ccc(F)cc1F)Nc1ccc(F)cc1F do in these assays?
TWEAK Fn14 block: inactive; KKLEB tox: inactive; Peg3 prom inh: inactive; HIF-2a inh: inactive; CF NFkB inh: inactive; TROY signal inh: inactive

How did O=C(NCCOc1ccccc1)c1ccc2n[nH]nc2c1 do in these assays?
TWEAK Fn14 block: inactive; KKLEB tox: inactive; Peg3 prom inh: inactive; HIF-2a inh: inactive; CF NFkB inh: inactive; TROY signal inh: inactive

How did O=C(/C=C/Nc1ccc(S(=O)(=O)Nc2ncccn2)cc1)c1ccc(Cl)c(Cl)c1 do in these assays?
TWEAK Fn14 block: inactive; KKLEB tox: inactive; Peg3 prom inh: inactive; HIF-2a inh: inactive; CF NFkB inh: inactive; TROY signal inh: inactive

Source: PubChem BioAssay
